Data on 18 compounds can be found in PubChem BioAssay (NCI).

Compounds without any hit were thinned out: in the full panel of roughly 83,000, 20% have a hit.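 Method: cells in 96-well plates; compound added at one concentration; 48 h incubation; percent growth measured; values under 10 scored active.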 A number with no mark means an inactive call. The source made the active and inactive calls.

Holding throughout (test): NCI-60 one-dose screen, 48 h (100 = growth as untreated, 0 = no growth, -100 = all killed)
One test concerns BT-549 breast. As to conditions: 10 µM unless noted.
A further test deals with MDA-MB-435 melanoma. As to conditions: 10 µM unless noted.
For a further test, the system named is MCF7 breast. The conditions noted are these: 10 µM.
The test system of another test is HCT-116 colon. The conditions noted are these: 10 µM unless noted.
For the next test, the system named is KM12 colon. As to conditions: 10 µM unless noted.
The next test has as its system SW-620 colon. As to conditions: 10 µM unless noted.
Another test relates to HCC-2998 colon. The conditions noted are these: 10 µM unless noted.

On to `COc1cc(C2C(C#N)=C(N)OC3=C2C(=O)c2ccccc2C3=O)cc(OC)c1OC` (stereo unspecified), for which the growth in the test on BT-549 breast is 41.4%; in the test on MDA-MB-435 melanoma it was -19.7% (active); in the test on MCF7 breast it was 18.9%; with HCT-116 colon it was 19.1%; with KM12 colon, 13.1%.
`COc1cc(OC)cc(N2C(=O)N(Cc3ccc(C(C)(C)C)cc3)c3ccccc3S2(=O)=O)c1`: the growth is 99.6% in the test with BT-549 breast; 82.2% in the test with SW-620 colon; 90.7% in the test with MCF7 breast; 76.2% in the test with HCT-116 colon; -46% (active) in the test on HCC-2998 colon; 82.6% with KM12 colon.
`CCc1ccc(CNCC(O)c2ccccc2)cc1` (stereo unspecified): the growth is 90.1% in the test on BT-549 breast; 89.6% with SW-620 colon; 29.8% with MCF7 breast; 47.8% in the test on HCT-116 colon; 38.5% with HCC-2998 colon; 72.5% in the test on KM12 colon.
With `CCC1=C[C@@H]2CN(C1)Cc1c([nH]c3ccccc13)[C@@](C(=O)OC)(c1cc3c(cc1OC)N(C)[C@H]1[C@@](O)(C(=O)OC)[C@H](OC(C)=O)[C@]4(CC)[C@@H]5C[C@@H]5CN5CC[C@]31[C@@H]54)C2`, the growth is 12.8% in the test on BT-549 breast; 26.1% in the test on SW-620 colon; 3.46% (active) in the test with MCF7 breast; 6.72% (active) in the test with HCT-116 colon; -13.1% (active) in the test with HCC-2998 colon; 5.74% (active) with KM12 colon.
With `COC(=O)/C(CCC=C(C)C)=C1\[C@@H](OC(C)=O)C[C@@]2(C)[C@H]1C[C@@H](O)[C@H]1[C@@]3(C)CC[C@H](NCCO)[C@@H](C)[C@@H]3CC[C@@]12C`, the growth in the test on BT-549 breast was 114%; in the test with MDA-MB-435 melanoma it was 98.9%; in the test on MCF7 breast it was 98.8%; with HCT-116 colon it was 105%; with HCC-2998 colon it was 106%; in the test with KM12 colon, 103%.
For `COc1ccc(-n2c(C(O)c3ccccc3)n[nH]c2=S)cc1` (stereo unspecified), the growth in the test with BT-549 breast was 110%; in the test on SW-620 colon it was 105%; in the test with MCF7 breast, 93.7%; in the test with HCT-116 colon it was 96.3%; in the test with HCC-2998 colon, 106%; in the test on KM12 colon it was 101%.
As to `COc1ccc(C(O)(CCC(C)C)C(CN2CCOCC2)c2ccc(Cl)cc2)cc1` (stereo unspecified), the growth in the test on BT-549 breast was 62.2%; with SW-620 colon it was 28.5%; in the test on MCF7 breast, 55.6%; in the test with HCT-116 colon, 26.6%; with HCC-2998 colon, 64.6%; in the test on KM12 colon it was 48%.
With `C#CCn1cc(C=C2C(=O)NC(=O)NC2=O)c2cc(Cl)ccc21`, the growth in the test with BT-549 breast is 64.6%; with MDA-MB-435 melanoma it was 88.3%; with MCF7 breast, 72.4%; in the test with HCT-116 colon, 71.5%; in the test with HCC-2998 colon, 95.6%; in the test with KM12 colon, 85.6%.
As to `CC(=O)O[C@@H]1/C=C/C(=O)N[C@@H](C)CCC/C=C/[C@@H]2CCC[C@H]21`, the growth in the test with BT-549 breast is 117%; with SW-620 colon, 112%; with MCF7 breast, 98.8%; in the test with HCT-116 colon it was 104%; in the test with HCC-2998 colon it was 98.5%; with KM12 colon, 108%.
For `CCOc1cc2c(cc1OCC)C(c1cc(C)c(O)c(C)c1)NCC2` (stereo unspecified), the growth in the test with BT-549 breast is 107%; with MDA-MB-435 melanoma it was 97.5%; in the test on MCF7 breast it was 89.1%; with HCT-116 colon it was 94.2%; in the test with HCC-2998 colon it was 103%; in the test with KM12 colon, 103%.
On to `COc1ccc(-n2c(C(O)c3ccccc3)nn(CN3CCOCC3)c2=S)cc1` (stereo unspecified), for which the growth in the test with BT-549 breast was 108%; in the test on SW-620 colon it was 87%; in the test with MCF7 breast, 105%; with HCT-116 colon it was 105%; with HCC-2998 colon, 106%; with KM12 colon, 99.8%.
Turning to `COc1cc(CNC(=O)c2ccsc2Nc2ccnc(C(F)(F)F)c2)ccc1O`, the growth is 103% in the test with BT-549 breast; 101% in the test on MDA-MB-435 melanoma; 113% in the test on MCF7 breast; 101% with HCT-116 colon; 109% in the test on HCC-2998 colon; 104% in the test with KM12 colon.
With `COc1ccc(CCN2C(=O)CCSC2=S)cc1OC`, the growth with BT-549 breast was 114%; with SW-620 colon, 87.6%; in the test with MCF7 breast, 28%; with HCT-116 colon, 103%; in the test on HCC-2998 colon, 102%; with KM12 colon, 5.07% (active).
On to `CCOC(=O)c1cnc2c(C)cccc2c1Nc1ccc(C(C)=O)cc1`, for which the growth in the test on BT-549 breast is 61.5%; in the test on MDA-MB-435 melanoma it was -63.8% (active); with MCF7 breast, -39.7% (active); in the test with HCT-116 colon, 1.75% (active); in the test on HCC-2998 colon it was -91% (active); in the test with KM12 colon, -34.7% (active).
Turning to `COc1ccc(C)c2sc(N(Cc3cccnc3)C(=O)c3ccc(C#N)cc3)nc12`, the growth with BT-549 breast was 21.7%; in the test with SW-620 colon, 10.8%; with MCF7 breast it was 3.83% (active); in the test on HCT-116 colon, 13.2%; with HCC-2998 colon it was 10.9%; with KM12 colon, 18.2%.
`COc1ccc(-c2nc(-c3ccccn3)c(-c3ccccn3)n2CC(C)C)cc1OC1CCCC1`: the growth with BT-549 breast is 38.5%; in the test on SW-620 colon, 21.9%; in the test on MCF7 breast, 10.8%; with HCT-116 colon, 14.7%; in the test with HCC-2998 colon it was 24.4%; in the test on KM12 colon, 8.2% (active).
For `Nc1nonc1-n1nncc1-c1cccnc1`, the growth in the test with BT-549 breast was 105%; with MDA-MB-435 melanoma, 102%; with MCF7 breast, 93.4%; in the test on HCT-116 colon, 106%; in the test with KM12 colon, 105%.
Turning to `O=C(NCc1ccccc1)C1CN(c2ccc(Cl)cc2)N(c2ccc(Cl)cc2)C1=O` (stereo unspecified), the growth with BT-549 breast was 83.4%; with MDA-MB-435 melanoma, 3.28% (active); in the test on MCF7 breast it was 49.8%; in the test on HCT-116 colon it was 83.8%; in the test on HCC-2998 colon, 99.4%; with KM12 colon, 59.8%.
